Shown is part of a subset that was picked to be rich in hits.
Dicer processing: inhibitors of human Dicer processing of pre-microRNA | AID 1347074 | Q9UPY3 | z-score at 25 µM | 47,000 tested, 6% active | cat-ELCCA pre-miR-21 Dicer processing, chemiluminescence; stronger effect = higher value; in the data active means z-score above about 3, passing the limit was not always enough;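 further: higher signal means more uncleaved substrate so more Dicer inhibition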
A number is an active result.

For CCCN1C(=O)C(NC(C)=O)c2cc(Br)ccc21 (centres undefined) the results were Dicer processing inactive.
COc1cc(C2Nc3ccccc3-c3cc(C)nn32)ccc1O (centres undefined) was read as Dicer processing inactive.
`O=c1onc(-c2ccccc2)n1-c1cccc(Cl)c1` gave Dicer processing inactive.
`Cc1ccc(C2CC(=O)c3c(S(C)=O)sc(C#N)c3C2)cc1` (centres undefined) gave Dicer processing 3.6.
Screening O=C(NCc1cccs1)C1CC(c2c(F)cccc2Cl)=NO1 (centres undefined) returned Dicer processing inactive.
`Cc1nonc1NC(=O)OC1CCCCC1` gave Dicer processing 3.4.
For CC(C)S(=O)(=O)c1csc(C(=O)O)c1N the results were Dicer processing inactive.
COc1ccc(S(=O)(=O)N2CCN(S(=O)(=O)c3ccc4ccccc4c3)CC2)cc1 was read as Dicer processing inactive.
`COCCCNS(=O)(=O)c1ccc(NS(=O)(=O)c2ccc(C)cc2)cc1` gave Dicer processing 4.7.
For COc1ccc(S(=O)(=O)Nc2cc(Cl)c3oc(=O)sc3c2)cc1OC the results were Dicer processing 4.3.
`Cc1cccc(C(=O)N(C)C2CCCCC2)c1C` gave Dicer processing inactive.
For CCOc1ccccc1Oc1coc2cc(O)ccc2c1=O the results were Dicer processing 3.3.
`NC(N)=NCCCC(NC(=O)c1ccccc1)C(=O)O` (centres undefined) gave Dicer processing inactive.
O=C1CC(c2ccccc2)CN1C(=O)c1ccccc1Cl (centres undefined) was read as Dicer processing inactive.
`COc1ccc(NC(=O)c2sc3nc4c(cc3c2N)CCCCC4)cc1` gave Dicer processing inactive.
`COc1ccc2cc(C(C)C(=O)Nc3cc(Cl)cc(Cl)c3)ccc2c1` (centres undefined) gave Dicer processing inactive.
`CN(C)c1ccc(-c2nc3n(n2)C(c2ccc(Cl)cc2)C2=C(CC(C)(C)CC2=O)N3)cc1` (centres undefined) gave Dicer processing 3.6.
For C#CCSc1nnnn1-c1c(C)cc(C)cc1C the results were Dicer processing inactive.
CC1=C(C(=O)OCC2CCCO2)C(c2ccccc2OCc2ccccc2)C2=C(CCCC2=O)N1 (centres undefined) was read as Dicer processing 3.57.
For Oc1ccccc1/C=N/NC(=S)NCCc1ccccc1 the results were Dicer processing inactive.
`O=C(CCSc1nc(-c2ccc3c(c2)OCO3)cc(C(F)(F)F)n1)N1CCCC1` gave Dicer processing inactive.
`Clc1ccc(-c2nnc3ccc4ccccc4n23)cc1` gave Dicer processing inactive.
O=C(O)c1ccc2nc(-c3ccc(O)cc3)sc2c1 was read as Dicer processing 4.5.
`CCOC(=O)c1c(C)oc2ccc(OC(C)=O)cc12` gave Dicer processing inactive.
Screening CCCCn1c(Oc2ccccc2Cl)nc2c1c(=O)n(C)c(=O)n2C returned Dicer processing inactive.
For CCOC(=O)Oc1cc2oc(=O)sc2cc1Cl the results were Dicer processing inactive.
O=C(O)CCC(=O)NCC(=O)c1ccccc1 was read as Dicer processing inactive.
For CC12N=NCC1C(=O)N(c1ccc(Cl)cc1)C2=O (centres undefined) the results were Dicer processing 3.05.
For CC(=O)Nc1ccc(C(=O)CSc2n[nH]c(=O)n2-c2ccccc2C(F)(F)F)cc1 the results were Dicer processing inactive.
For Cc1ccc(C)n1-c1ccc(N)cc1 the results were Dicer processing inactive.
For Cc1nc(-c2ccccc2)nc(SCc2c(F)cccc2Cl)c1C#N the results were Dicer processing inactive.
`COc1ccccc1OCCN1CCN(C)CC1` gave Dicer processing 4.8.
Screening CCN(CC)CCn1c(NCc2ccncc2)nc2ccccc21 returned Dicer processing inactive.
For CN1C(=O)c2cccc3c(S(=O)(=O)Nc4ccc(C(=O)O)cc4)ccc1c23 the results were Dicer processing inactive.
O=C1/C(=C\c2ccccc2)Sc2ccccc21 was read as Dicer processing inactive.
Cc1onc(-c2ccccc2)c1C(=O)N1CCC(O)(c2ccc(Cl)cc2)CC1 was read as Dicer processing inactive.
For CC(C)OC(=O)CSc1nnc(-c2ccc(Br)cc2)o1 the results were Dicer processing inactive.
`CCNC(=S)NNC(=O)CN1c2ccccc2Sc2ccccc21` gave Dicer processing inactive.
For CC(C)(C)NS(=O)(=O)c1cccc2cccnc12 the results were Dicer processing inactive.
For O=C(O)C(F)(F)C(F)(F)C(=O)NCc1ccccc1Cl the results were Dicer processing inactive.
`Cc1ccc(-c2cc(C(F)F)n3ncc(C(=O)NC4CC4)c3n2)cc1` gave Dicer processing inactive.
`COc1ccc(CCN2CN=C(Nc3nc4ccccc4s3)NC2)cc1OC` gave Dicer processing inactive.
COc1ccc(CO)c(Cl)c1OC was read as Dicer processing inactive.
For Cn1c(=O)c2c(-c3ccccc3)n(-c3ccc(O)cc3)cc2n(C)c1=O the results were Dicer processing inactive.
For C=CCSc1nc(C)c2cc(C)ccc2n1 the results were Dicer processing inactive.
For CN1C(=O)C2(/C(=C(/O)c3ccc(Cl)cc3)C(=O)C(=O)N2CCCN2CCOCC2)c2ccccc21 (centres undefined) the results were Dicer processing inactive.
Screening COc1ccccc1Nc1nc(-c2c(C)nc3cc(C)ccn23)cs1 returned Dicer processing 4.6.
For Cc1nnc(NC(=O)CSc2nnc3c(n2)[nH]c2ccccc23)s1 the results were Dicer processing inactive.
`Clc1ccc(-n2ncnc2-c2ccccc2)cc1` gave Dicer processing inactive.
`OC(CNCc1ccc(C(F)(F)F)cc1)Cn1ccc(C(F)(F)F)n1` (centres undefined) gave Dicer processing inactive.
`CCn1c[n+](CC(O)COc2ccccc2OC)c2ccccc21` (centres undefined) gave Dicer processing 7.69.
`C(=C\c1ccccc1)/CN1CCN(C/C=C/c2ccccc2)CC1` gave Dicer processing inactive.
`Cc1cc([N+](=O)[O-])nn1CC(=O)Nc1ccccn1` gave Dicer processing inactive.
N/C(=N\O)C1CSc2ccccc2C1=O (centres undefined) was read as Dicer processing inactive.
For CCOc1ccc(C2Nc3ccc(C)cc3-c3cc(C)nn32)cc1 (centres undefined) the results were Dicer processing inactive.
Screening CC1(C)OC(=O)c2ccccc2-c2ccccc21 returned Dicer processing inactive.
Screening COc1ccc(CCNC(=S)NC2CC3CCC2C3)cc1OC (centres undefined) returned Dicer processing inactive.
For CCn1c2ccccc2c2cc(CN3CCC(N4CCN(CCO)CC4)CC3)ccc21 the results were Dicer processing inactive.
Screening CC(C)(C)OC(=O)NC(COCc1ccccc1)C(=O)NCc1ccccc1 (centres undefined) returned Dicer processing inactive.
`CNC(=S)N/N=C(\C)c1ccc(C)cc1` gave Dicer processing inactive.
COc1ccc(Br)cc1/C=C/c1[nH]c(=O)[nH]c(=O)c1[N+](=O)[O-] was read as Dicer processing inactive.
O=C(O)CCSc1n[nH]c2nc3ccccc3n12 was read as Dicer processing inactive.
